Source: PubChem
The sample as a whole holds a higher share of hits than the screen did.
Pf Dd2 growth: Plasmodium falciparum Dd2 growth inhibition | P. falciparum Dd2 growth, SYBR Green, 72 h | Potency, µM (titrated, usually from 28.9 µM), for the others: top-dose activity, negative = inhibition, usual class: inhibitors | 4.3% of 120,000 active | AID 1347417; active = well fitted inhibition curve with a large enough effect;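 note: plate controls were DMSO vehicle for no effect and reference drug for full effect; nearly all actives have a fitted effect of over 65% in size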
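Readout: SYBR Green fluorescence, 485 nm excitation, 535 nm emission, after ~16 h lysis at 37C. Before that, Dd2-infected red cells (2.5% hematocrit) grew 72 h with compound, 29 uM top final concentration.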
* = called active by the depositor; i = inactive; ! = a repeat was not active; [ ] = dose if it differs, or a comment. Potency is the fitted concentration of half-maximal effect.

SMILES	Pf Dd2 growth
CC(C)(C)OC(=O)N1CCC(c2c(C(=O)NCCN3CCOCC3)cnn2-c2cccc(Cl)c2)CC1	10µM*
COc1ccc(C(=O)N2CCCC3(CNc4ccccc4[S+](=O)([O-])N3)C2)cc1 (configuration not stated)	6%
CCN(CC)c1cc(C)c2cc(NC(=O)c3cccc(F)c3)ccc2n1	-6%
COCCN1CCC2(CCC1=O)CCN(C(=O)CCn1nc(C)cc1C)CC2	19%
O=C(c1ccoc1)N1CCC(Nc2cccn3ncnc23)CC1	-18%
COc1ccccc1NC(=O)[C@@H]1COCC(=O)N1Cc1ccc(OC)c(OC)c1	37%
CCc1nncn1C1CCN(C(=O)Nc2ccc(F)c(Cl)c2)C1 (configuration not stated)	0%
O=C(NCc1nnc2cc(-c3nc(C4CC4)no3)ccn12)c1ccoc1	-22%
O=C(NCc1ccncc1)c1c(OCC2CC2)cc(=O)n2c1CCCCC2	-10%
O=C(c1ccc2ccccc2n1)N1CCN(C(=O)c2nnn3c2COC(c2ccccc2)C3)CC1 (configuration not stated)	6.3µM*
COc1ccc(C(=O)N2CCCCCC2c2nnc(-c3ccccc3)o2)cn1 (configuration not stated)	-13%
O=C1NCCOCCCN(C(=O)C2CC2)[C@H]2CCCC[C@@H]12	-12%
N#Cc1ccc(CN2CCC(c3nc4ccncc4[nH]3)C2)cc1 (configuration not stated)	10µM*!
CCc1ccc(NC(=O)CN(c2ccc(C)cc2)S(=O)(=O)c2c(C)nn(C)c2C)cc1	-13%
COc1ccc(S(=O)(=O)NC[C@H]2COCc3nc4cc(C)ccc4n32)cc1	-7%[44.1 µM]
CC(C)N1C(=O)C2(CCCC2)C1C(=O)N1CCC(N2CCCCC2)CC1 (configuration not stated)	-24%
O=[N+]([O-])c1cccc(-c2noc([C@@H]3Cc4nc[nH]c4CN3CC3CCCCC3)n2)c1	14µM*
COc1ccc(-c2cc(N3CCC(NC(=O)Cc4ccc(Cl)cc4)CC3)n[nH]2)cc1	-13%
Cc1cc(-n2c(SCc3ccccc3F)nc3[nH]ncc3c2=O)ccc1Cl	-27%
COc1ccc(C(=O)N2CCc3onc(-c4ccc(C(F)(F)F)cc4)c3C2)o1	-7%
Cc1cc(N2CCCCC2)nc2ccc(NC(=O)c3cccc(F)c3)cc12	i
Cc1ccccc1NC(=O)c1c(C)oc2ccc(O)c(CN(C)Cc3ccccc3)c12	1.1µM*
Clc1cccc(CN2CC[C@H](c3nnc(-c4ccncc4)o3)C2)c1	i
CC(C)NC(=O)c1ccc(-n2c(-c3ccccc3)cc3c2CCCC3)cc1	i
CCCC(=O)N1Cc2ccccc2CC2(CCN(CC)C2)C1 (configuration not stated)	-13%[44.1 µM]
SMILES	Pf Dd2 growth
COc1cccc(C(=O)N2CCC(N3C[C@H](O)C[C@H]3C(=O)N3CCN(C(C)C)CC3)CC2)c1	5%
CCn1cc(CN2CC(Oc3ccc(-c4noc(-c5ccncc5)n4)cc3)C2)cn1	1.8µM*
COc1ccccc1C(=O)CC1(O)C(=O)N(CC(N)=O)c2ccccc21 (configuration not stated)	20%
NC(=O)NCC(=O)N1CCCC(Nc2ccc3c(c2)OCCO3)C1 (configuration not stated)	i
Cc1ccccc1CCC1CCCN(S(C)(=O)=O)C1 (configuration not stated)	-19%
CC(C)C1CN(C(=O)c2ccc(F)cn2)CCC(=O)N1Cc1ccc(F)cc1 (configuration not stated)	10%
CCc1ccc(OCC(=O)c2ccc3c(c2)N(CCCC(=O)NCC2CCCO2)C(=O)CO3)cc1 (configuration not stated)	-15%
CN1CCC(N(C)C(=O)CCC[C@@H]2[C@H]3CCCN4CCC[C@@H](CN2Cc2ccccc2)[C@@H]34)CC1	-12%
CCC(NC(=O)c1ccc2nc(-c3ccc(F)cc3)cn2c1)c1ncc(C)[nH]1 (configuration not stated)	7.9µM*
CCCCNC(=O)Cc1csc2nc(C)c(-c3cc(C)n(-c4cccc(C)c4)n3)c(=O)n12	i
N#Cc1ccc(CN2CCC3(CC2)COCCN3C(=O)OCc2ccccc2)cc1	i
COCC1CN(C2CCC2)CC12CCN(C(=O)C(C)C)CC2 (configuration not stated)	-11%
Clc1ccc(-c2noc3ncnc(NC4CCCCC4)c23)cc1	-19%
Cc1ccc(Nc2c(-c3cccnc3)nc3ccc(Br)cn23)cc1	i
O=C(c1cc(COc2c(F)cccc2F)on1)N1CCCCC1CCc1ccccc1 (configuration not stated)	-17%
Cc1ccccc1-c1nccc2c(=O)cc(N(C)C3CCOCC3)oc12	i
Cc1ccc(-c2ncc(NC(=O)c3ccccc3C(F)(F)F)cn2)cc1	i
CCOc1ccc(-c2ccnc(N3CCOC(CN)C3)n2)cc1C(=O)O (configuration not stated)	-11%
Cc1ccncc1C(=O)N1CCC(N2CC(OCC3CC3)C23CCCCC3)CC1 (configuration not stated)	-18%
Cc1cc(NC(=O)c2ccc3c(c2)N(Cc2cccc(Cl)c2)C(=O)c2ccccc2S3=O)ccc1Br (configuration not stated)	10µM*
CC(C)(Oc1ccc2c(c1)CCC2)C(=O)N1CCC2(CCCNC2=O)C1 (configuration not stated)	-2%
